A340 absorber: compound absorbs light at 340 nm | compound absorbance at 340 nm, fold over control | 65,000 tested, under 10 active | fold change at 10 µM;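 active = at 10 µM dose, initial 340 nm absorbance at least 2 fold that of control wells; inactive = change under 2 fold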;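 also: initial absorbance extrapolated from kinetic A340 decline of NADH oxidation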
NADH coupling: inhibition of NAD/NADH coupling enzymes, library profiling | coupled PK/LDH NADH assays, four targets | IC50, µM (series often up to 10 µM) | 65,000 compounds, 0.02% hits | AID 774;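 active = single-dose screening hits from any of four coupled enzyme assays that gave an IC50 when retested across doses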;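 also: the DPM-DC format reads NADH fluorescence rather than 340 nm absorbance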
MK inhibit: blocks S. pneumoniae mevalonate kinase; AID 555; purified MK, PK/LDH-coupled NADH absorbance 340 nm; inhibition, % at 10 µM; 65,000 compounds, 0.48% hits;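 active = ranked among the strongest by inhibition in the single 10 µM screen, a fixed top-ranked set picked for dose follow-up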
DPM-DC inhibit: S. pneumoniae DPM-DC inhibition. purified DPM-DC, PK/LDH coupled NADH fluorescence. calls only at 10 µM. 65,000 compounds, 0.49% hits;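 active = the 320 compounds with the highest percent inhibition in the single-dose primary screen, excluding strongly autofluorescent ones, cut at about 32% in these data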;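 also: kinetic rate of NADH fluorescence loss reporting ADP formed by the decarboxylase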
Fluor 339 460: intrinsic fluorescence of library compounds, ex339/em460 – biochemical, MLSMR library, data from DPM-DC assay, artefact control, profiling panel. compound autofluorescence, ex339/em460 nm, NADH buffer; active compounds read high; 1 = no-compound wells, NADH background. fluorescence fold increase at 10 µM. 65,000 compounds, 5.5% hits;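 active = at 10 µM, mean starting fluorescence two-fold or more over control wells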;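 also: signal is the first read of a kinetic run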
Spn PMK inh: blocks S. pneumoniae phosphomevalonate kinase. 65,000 compounds, 0.49% hits. purified PMK, PK/LDH-coupled NADH absorbance 340 nm. inhibition, % at 10 µM. AID 539;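 active = top-ranked compounds by inhibition in the single 10 µM screen, taking a fixed number of the strongest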
Each line names hits and unclear results; the compound was inactive in the other large screens; [ ] = remark or other dose. Shown are actives, neighbours in structure and some others; about 6.3% of the full set was active somewhere.

Cc1nc2ccccc2c(=O)n1N	none
CCCCn1c2nc3ccccc3nc2c2c(=O)n(CCC(C)C)cnc21	none
Cc1oc2ncnc(N)c2c1C	none
CCOC(=O)c1oc2cc(OCC(N)=O)ccc2c(=O)c1-c1ccc(OC)c(OC)c1	none
Cc1c(NC(=O)c2ccc(COc3ccc4ccccc4c3)o2)c(=O)n(-c2ccccc2)n1C	none
CCCOc1ccc(C2C(C(=O)OC)=CN(CCOC)C=C2C(=O)OC)cc1	Fluor 339 460 2.6 (not shown: DPM-DC inhibit)
CC1(C)CC(=O)C(C=NC(CCC(N)=O)C(=O)O)=C(O)C1 (stereo not given)	none
Clc1ccc2nc(N3CCNCC3)nc(-c3ccccc3)c2c1	Fluor 339 460 2.3 (not shown: DPM-DC inhibit)
Cc1c(N=C2C(=O)Nc3ccccc32)c(=O)n(-c2ccccc2)n1C	none
Cc1cc(C(=O)NCCCn2ccnc2)cs1	none
Cc1ccc(C)c(-c2nc3cc(N)ccc3o2)c1	DPM-DC inhibit active[fluoresces], Fluor 339 460 2.3
CCN1C(=O)/C(=C2/Sc3ccc(OC)cc3N2C)SC1=Nc1ccc(C(C)=O)cc1	Spn PMK inh 25.0
O=C(NCC1CCCO1)c1ccccn1 (stereo not given)	none
Nc1ccc(C(=O)c2ccc3c(c2)OCCO3)cc1N	none
Cc1cc2n(n1)C(c1ccccc1Cl)Nc1ccccc1-2 (stereo not given)	none
O=C(NC1CCCCC1)NC1(C(=O)N2CCN3CCCC3C2)CCCCC1 (stereo not given)	none
COc1ccc(C(=O)Nc2ccc3oc(-c4cccc(F)c4)nc3c2)cc1OC	Fluor 339 460 2.1 (not shown: DPM-DC inhibit)
CN(c1ccc(C(=O)NCCSCc2ccco2)cc1)S(C)(=O)=O	none
COC(=O)c1[nH]c2cccc(OC)c2c1NC(=O)CCN1CCC(C)CC1	none
CCc1c(C)nc2cc(-c3cc(OC)cc(OC)c3)nn2c1N1CCCC1	none
COC(=O)N1CC(C)N(C(=O)OC)CC1C (stereo not given)	none
Cc1cc2nc3c(c(=O)n2[nH]1)CCCC3	none
Cc1cc(N2C(=O)C3C4c5ccccc5C(c5ccccc54)C3C2=O)no1 (stereo not given)	none
CCS(=O)(=O)N1CCC(C(=O)NCc2ccco2)CC1	Spn PMK inh 26.0
O=C(NCCCN1CCOCC1)c1cc(-c2cccs2)on1	none
CCOC(=O)C1CCN(c2nc(-c3ccccc3)nc3c2oc2ccccc23)CC1	Fluor 339 460 2.12
O=S(=O)(c1cccc(-c2cn3cccnc3n2)c1)N1CCOCC1	Fluor 339 460 3.8 (not shown: DPM-DC inhibit)
O/N=C1/CCCSc2ccccc21	none
O=C(c1nc2nc(-c3ccc(Cl)cc3)cc(C(F)(F)F)n2n1)N1CCOCC1	Fluor 339 460 3.18 (not shown: DPM-DC inhibit)
O=C1Nc2ccccc2C12Nc1ccccc1-c1nc3ccccc3n12 (stereo not given)	none
CCN(CC)C(=O)c1sc2nc(-c3ccncc3)[nH]c(=O)c2c1C	Fluor 339 460 5 (not shown: DPM-DC inhibit)
CCOc1ccc(-n2ccnc2SCC(=O)Nc2nnc(CC)s2)cc1	none
CCCCSc1nc(N)c(C#N)c(-c2cccs2)c1C#N	none
COc1ccc(CNC(=O)C2CCN(S(=O)(=O)c3cccc4cccnc34)CC2)cc1	Spn PMK inh 27
CCCC(=O)NC1=C(C#N)C2(CCCC2)Cc2ccccc21	none
NC(=O)c1cnn2c(C(F)(F)F)cc(-c3ccc(F)cc3)nc12	Fluor 339 460 2.1
COc1ccc2[nH]c(=O)c(CN(C(C)=O)C3CCCCC3)cc2c1	Fluor 339 460 3.5 (not shown: DPM-DC inhibit)
CC1=C(C(=O)Nc2ccccc2)C(c2ccc(C)o2)n2c(s/c(=C\c3ccco3)c2=O)=N1 (stereo not given)	none
CCCOC(=O)CSC1=C(C#N)C(c2ccc3c(c2)OCO3)CC(=O)N1 (stereo not given)	none
COc1ccc(-n2c(C)c(C(C)=O)c3cc(O)ccc32)cc1	none
COc1ccc(F)cc1CN1CCN(c2cc(C)nc3c4c(C)cc(C)nc4nn23)CC1	Fluor 339 460 3.9 (not shown: DPM-DC inhibit)
CC(C)Cc1nc2oc3c(NCC4CCCO4)ncnc3c2c2c1CCC2 (stereo not given)	Fluor 339 460 2.6
COCc1cc(C)nc2sc(C(=O)OC(C)C)c(N)c12	Fluor 339 460 2.14
COc1cc2nc(NCCN3CCOCC3)n3nc(-c4ccccc4)nc3c2cc1OC	Fluor 339 460 2.9
CC1=CC=CC2=NC(=O)CC(C)(C(=O)N(CC(=O)NC(C)C)C3CCCC3)N12 (stereo not given)	Fluor 339 460 3 (not shown: DPM-DC inhibit)
Cc1ccc2c(c1)nc(NCCO)n2C	Fluor 339 460 2.1
CN1CCN(CCCNC(=O)c2cn(C3CCCCC3)c(=O)c3c2c2ccccc2n3C)CC1	Fluor 339 460 2.1 (not shown: DPM-DC inhibit)
CCc1cc(=O)oc2cc(OC(C)C(=O)O)c(Cl)cc12 (stereo not given)	Fluor 339 460 2.9
O=C(C1CCC(CNc2c(N3CCCCC3)c(=O)c2=O)CC1)N1CCc2ccccc2C1 (stereo not given)	none
CCn1c(=O)c(C(=O)Nn2c(C)nc3ccccc3c2=O)c(O)c2ccccc21	none
O=c1c2c(nc3n1CCCCC3)-c1ccccc1CC21CCCC1	none
CC(=O)Nc1ccc(NC(=O)c2c(C)nc3ccccn23)cc1	none
CCCCS(=O)CC(O)COc1ccc(C(C)(C)C)cc1 (stereo not given)	none
CCOC(=O)c1cc(CC)sc1NC(=O)Cc1ccsc1	none
Cc1c(NS(=O)(=O)c2ccccc2)cc(Cl)c(O)c1C	none
COc1ccc(Cl)cc1S(=O)(=O)N1CCN(C(=O)c2cc(OC)c(OC)c(OC)c2)CC1	none
O=C(NC1CCCCCCC1)C1CCC(CNc2c(N3CCCC3)c(=O)c2=O)CC1 (stereo not given)	none
O=C1CCC(=O)N1CNc1ccc(Oc2ccccc2)cc1	none
O=C(Oc1cc2oc(=O)c3c(c2cc1Cl)CCCC3)c1ccco1	Fluor 339 460 2.5 (not shown: DPM-DC inhibit)
CC(C)CC(=O)Nc1ccc2oc(-c3cccnc3)nc2c1	Fluor 339 460 2.22 (not shown: DPM-DC inhibit)
CCSc1nc2n(n1)C(c1cccc(F)c1)C1=C(CCCC1=O)N2 (stereo not given)	Fluor 339 460 2.6
Cc1cccn2c(=O)c3cc(C(=O)NCCN4CCOCC4)n(Cc4ccccc4)c3nc12	Fluor 339 460 3.8 (not shown: DPM-DC inhibit)
CC12CC3CC(C)(C1)CC(C(=O)Nc1nn[nH]n1)(C3)C2	none
CCCCn1c(SCC(=O)NCc2ccco2)nc2ccc(N3CCOCC3)cc2c1=O	Fluor 339 460 3.77
CCOC(=O)CCc1c(C)c2ccc(O)cc2oc1=O	Fluor 339 460 3.69 (not shown: DPM-DC inhibit)
COc1cccc2[nH]c3c(N4CCCCC4)ncnc3c12	Fluor 339 460 3.7 (not shown: DPM-DC inhibit)
Cc1cc(NCCN2CCOCC2)n2ncc(-c3ccc(Cl)cc3)c2n1	Fluor 339 460 3.3 (not shown: DPM-DC inhibit)
COCCCn1c(SCC(=O)NCc2ccco2)nc2sc3c(c2c1=O)CCC3	MK inhibit 66.0
COc1ccc2[nH]c(=O)c(CN(C(=O)NC3CCCCC3)C3CCCC3)cc2c1	Fluor 339 460 2.5
Cc1c(NC(=O)C(C)OC(=O)C(NC(=O)c2ccco2)C(C)C)c(=O)n(-c2ccccc2)n1C (stereo not given)	none
